Source: PubChem BioAssay (several laboratories)
FID counter: fluorescent intercalator displacement, NS3 helicase counter-screen | DNA fluorescent intercalator displacement, fluorescence | inhibition, % at 7.9 µM | actives 0.17% (n = 290,000) | AID 1845; in the data active = inhibition above about 37%;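 note: 0% = vehicle and 100% = reference compound; higher means more ethidium bromide displaced from hairpin DNA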
miR-122 sensor: miR-122 inhibition in Huh7 cells | Huh7 miR-122 Renilla luciferase sensor, 48 h; neutral wells = 0, positive control = 100 | actives 0.3% (n = 340,000) | activation (reporter increase), % at 12.5 µM | AID 602342;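 active = mean replicate activation score at least 90 and every replicate individually at or above 90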;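 note: higher luciferase means less miR-122 activity so hits act as miR-122 inhibitors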
RAD54 inh: RAD54 (human) branch migration inhibition | Q92698 | RAD54 Holliday junction branch migration, FAM/BHQ fluorescence | inhibition, % at 10.4 µM | actives 0.14% (n = 360,000);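 active = mean normalized replicate activity at least 40 and at least half of replicates scoring 40 or more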;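 note: 0% = median of neutral control wells and 100% = median of positive control wells; inhibitors cause a drop in the FAM fluorescence signal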
Target sequence (Q92698 whole entry, looked up): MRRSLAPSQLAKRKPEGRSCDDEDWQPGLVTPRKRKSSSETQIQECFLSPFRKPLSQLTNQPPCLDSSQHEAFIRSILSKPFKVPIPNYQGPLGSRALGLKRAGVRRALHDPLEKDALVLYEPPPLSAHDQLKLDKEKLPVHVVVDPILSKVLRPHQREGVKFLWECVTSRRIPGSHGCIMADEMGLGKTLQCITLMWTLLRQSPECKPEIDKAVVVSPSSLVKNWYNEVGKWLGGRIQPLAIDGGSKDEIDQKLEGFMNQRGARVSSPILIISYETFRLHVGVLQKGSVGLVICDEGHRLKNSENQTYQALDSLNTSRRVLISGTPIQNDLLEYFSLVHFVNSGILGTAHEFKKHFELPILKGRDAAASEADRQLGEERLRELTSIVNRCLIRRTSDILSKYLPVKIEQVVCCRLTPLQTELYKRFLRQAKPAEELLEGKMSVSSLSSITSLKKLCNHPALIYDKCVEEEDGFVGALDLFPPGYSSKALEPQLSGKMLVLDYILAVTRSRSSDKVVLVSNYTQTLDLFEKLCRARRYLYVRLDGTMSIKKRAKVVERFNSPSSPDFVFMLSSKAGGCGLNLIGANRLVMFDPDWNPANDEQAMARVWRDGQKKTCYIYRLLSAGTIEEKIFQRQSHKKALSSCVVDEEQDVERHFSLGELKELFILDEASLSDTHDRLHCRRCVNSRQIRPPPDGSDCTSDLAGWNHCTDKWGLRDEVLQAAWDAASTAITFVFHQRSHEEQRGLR
RAD52 anneal inh: blocks human RAD52 DNA annealing. recombinant RAD52 DNA annealing, FRET fluorescence. AID 651710. P43351. inhibition, % at 18.7 µM. actives 0.46% (n = 360,000);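 active = every replicate showing at least 50% inhibition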
NRP1-CendR mod: modulators of CendR peptide binding to human neuropilin-1. O14786. FAM-RPARPAR peptide binding to NRP-1, fluorescence polarization. inhibition, % at 25 µM. actives 0.85% (n = 360,000);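 active = inhibition or corrected inhibition above about 18%, plus a signal ratio from 0.5 to 1.5, limit read from the data, passing the limit was not always enough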
Glyco luc inh: blocks N-linked glycosylation in D54 reporter cells | actives 0.23% (n = 360,000) | D54 ERlucT glycosylation luciferase reporter, 24 h; percent of 100 nM tunicamycin response | reporter increase, % at 12.5 µM;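 active = mean luciferase reporter signal, scaled so untreated is 0 and the glycosylation-blocking control 100, at or above a set limit in every replicate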;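 note: luciferase carries N-glycosylation sites so blocking glycosylation raises the light; 0% = median of neutral control wells and 100% = median of 100 nM tunicamycin wells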
* hit, by the source's call; ! = not active in a repeat; [ ] = dose if it differs, or a comment. Most compounds without a hit are left out; they make up all but 1.5% or so of the library.

CC(C)C[C@H]1COCCS(=O)(=O)N1Cc1ccccc1F was read as miR-122 sensor 1.7, RAD54 inh -5.3, RAD52 anneal inh -12.7, NRP1-CendR mod 25.3* and Glyco luc inh 2.0.
`C[C@@H]1CN([C@@H](C)CO)C(=O)Cc2cc(NC(=O)CCCN(C)C)ccc2O[C@H]1CN(C)Cc1ccc(-c2ccccc2)cc1` gave RAD52 anneal inh 76.7*!.
`CN(CC(=O)Nc1cccnc1)S(=O)(=O)c1cc(Cl)ccc1Cl` gave FID counter -8.5, miR-122 sensor -6.2, RAD54 inh 4.2, RAD52 anneal inh -20.3, NRP1-CendR mod 5.0 and Glyco luc inh 0.7.
COc1ccc(N2CCN(C(=O)c3ccc(NS(=O)(=O)c4ccc(F)c(F)c4)cc3)CC2)cc1 was read as FID counter -26.4, miR-122 sensor 10.7, RAD54 inh -1.4, RAD52 anneal inh -4.0, NRP1-CendR mod 51.2* and Glyco luc inh -0.5.
Screening COc1cc(/C=N/NC(=O)c2ccc(-c3ccccc3)cc2)cc(OC)c1OC returned FID counter -15.4, NRP1-CendR mod 3.4 and Glyco luc inh 32.7*.
For COc1ccc(C#Cc2ccc3c(c2)[C@H]2[C@H](CCN2S(=O)(=O)c2cccc(OC)c2)[C@H](CO)N3C)cc1 the results were miR-122 sensor 31.6[16.7 µM], RAD54 inh 7.7 and RAD52 anneal inh 62.1*.
CCn1c2ccccc2c2cc(NC(=O)COC(=O)c3cc(S(N)(=O)=O)c(Cl)cc3Cl)ccc21 was read as FID counter 34.7, RAD52 anneal inh -5.0, NRP1-CendR mod 0.0 and Glyco luc inh 40.5*.
Screening C/C(=N\NC(=O)c1ccccc1O)C1C(=O)c2ccccc2C1=O returned FID counter -14.1, miR-122 sensor 119.1*, RAD54 inh 21.4, NRP1-CendR mod -31.6 and Glyco luc inh -1.4.
Screening Cc1cccc(S(=O)(=O)N2CCCCN3[C@H](CO)[C@@H](c4ccc(-c5ccccc5)cc4)[C@H]3C2)c1 returned miR-122 sensor 12.9[16.7 µM], RAD54 inh 0.2 and RAD52 anneal inh 52.5*.
Screening O=C(NCc1ccco1)C(c1ccco1)N(C(=O)Cn1nnc2ccccc21)c1ccc2c(c1)CCC2 (configuration not stated) returned FID counter -40.5, miR-122 sensor -3.6, RAD54 inh -3.9, NRP1-CendR mod 19.1* and Glyco luc inh -1.1.
For Cc1ccc(C(=O)NCCN2C3=NC[C@H](C)N3C[C@H]2Cc2ccc(O)cc2)cc1Br the results were FID counter 9.2, miR-122 sensor -0.5, RAD54 inh -5.3, RAD52 anneal inh -1.6, NRP1-CendR mod 25.1* and Glyco luc inh -2.3.
CC(=O)c1ccccc1C(=O)N1CCC(CCC(=O)NCc2ccc(F)cc2)CC1 was read as miR-122 sensor 4.8, RAD54 inh -8.3, RAD52 anneal inh -8.9, NRP1-CendR mod -0.9 and Glyco luc inh 1.4.
Screening C#CCOCCOCCOCCNc1nc(N2CCN(C(=O)[C@H]([C@@H](C)CC)n3cc([C@@H](N)Cc4ccc(O)cc4)nn3)CC2)nc(N2CCN(C(=O)[C@H](CCCCN)n3cc([C@@H](N)CO)nn3)CC2)n1 returned FID counter 58.0*.
CCC(C)[C@H]1COCCS(=O)(=O)N1Cc1ccccc1F (some centres not stated) was read as FID counter -17.9, RAD54 inh -1.3, RAD52 anneal inh -15.2, NRP1-CendR mod 19.0 and Glyco luc inh 2.0.
O=C(CSc1ccc(C(F)(F)F)cn1)Nc1ccccc1 was read as FID counter 0.3, RAD54 inh 1.6, RAD52 anneal inh -6.9, NRP1-CendR mod -7.2 and Glyco luc inh -0.2.
Cc1ccc(C)c(NC(=S)NC(NC(=O)Cc2cccc3ccccc23)C(Cl)(Cl)Cl)c1 (configuration not stated) was read as FID counter -4.7, RAD54 inh 5.0, NRP1-CendR mod 8.3 and Glyco luc inh 73.5*.
`Cc1cc(C)nc(Nc2nc(=O)c3ccccc3s2)n1` gave FID counter -8.4, miR-122 sensor -1.5, NRP1-CendR mod 20.9* and Glyco luc inh 6.0.
C[C@@H]1CCCCO[C@@H](CN(C)Cc2ccc3c(c2)OCO3)[C@H](C)CN([C@@H](C)CO)C(=O)c2cc(NS(=O)(=O)c3ccc(Cl)cc3)ccc2O1 was read as miR-122 sensor -9.0[16.7 µM], RAD54 inh 1.1 and RAD52 anneal inh 29.5.
Cc1cc(C)n(CCC(=O)N/N=C/c2c(O)ccc3ccccc23)n1 was read as FID counter -22.1, miR-122 sensor 3.1, RAD52 anneal inh -1.7, NRP1-CendR mod 34.1* and Glyco luc inh -5.0.
Screening CCOC(Cn1ccc(=O)[nH]c1=O)OCC returned FID counter -0.2, miR-122 sensor 2.2, RAD54 inh -15.3, RAD52 anneal inh -7.0, NRP1-CendR mod 25.5* and Glyco luc inh 1.8.
CC1(C(=O)NCc2ccccc2)CSCC(=O)N1CCc1c[nH]c2ccccc12 (configuration not stated) was read as RAD52 anneal inh -45.8 and NRP1-CendR mod -1.2.
For CN1C(=O)c2cccc3c(S(N)(=O)=O)ccc1c23 the results were FID counter -3.5, miR-122 sensor -5.3, RAD54 inh -4.1, RAD52 anneal inh -3.4, NRP1-CendR mod -3.5 and Glyco luc inh 3.5.
Screening COc1ccc(CN(C)C[C@@H]2OCCCC[C@H](C)Oc3ccc(NS(=O)(=O)c4ccc(F)cc4)cc3C(=O)N([C@H](C)CO)C[C@@H]2C)cc1 returned miR-122 sensor -7.9[16.7 µM], RAD54 inh -1.9 and RAD52 anneal inh 52.8*.
Screening Cc1cc(O)cc(=O)n1-c1cccc(F)c1 returned RAD52 anneal inh 4.1.
`CCC(=O)N1CC2(C1)CN(C(=O)c1ccccn1)[C@@H](CO)c1c2c2ccc(OC)cc2n1C` gave RAD52 anneal inh -1.3.
For CC(Sc1nc(=O)cc(N)n1CCc1ccccc1)C(=O)NCc1ccccc1 (configuration not stated) the results were FID counter -20.7, RAD52 anneal inh -19.7, NRP1-CendR mod -5.9 and Glyco luc inh -0.6.
For CCCNC(=O)N(C)C[C@H]1Oc2cc(-c3ccccc3F)ccc2S(=O)(=O)N([C@@H](C)CO)C[C@H]1C the results were RAD54 inh 6.2 and RAD52 anneal inh 5.7.
`COc1cccc2c1C(=O)c1c(O)c3c(c(O)c1C2=O)C[C@@](O)(C(=O)CO)C[C@@H]3O[C@H]1C[C@H](N)[C@H](O)[C@H](C)O1` gave FID counter 58.6*, miR-122 sensor -68.7, RAD54 inh -94.3, RAD52 anneal inh inactive, NRP1-CendR mod 141.8 and Glyco luc inh -14.8.
`C[C@H]1CN([C@@H](C)CO)C(=O)c2cccc(NC(=O)C3CC3)c2O[C@@H]1CN(C)C(=O)Nc1cccc2ccccc12` gave miR-122 sensor 12.8[16.7 µM], RAD54 inh 0.9 and RAD52 anneal inh 6.9.
